Reference: PubChem BioAssay (NCI)
Compounds without any hit were thinned out: in the full panel of roughly 79,000, 15% have a hit. Active and inactive are the calls of the source. No stated cut-off is given here; in the data, active means growth inhibition above about 70%; inactive means the rest.

What was measured:
[1] = NCI Yeast Anticancer Drug Screen. Data for the rad50 strain (AID 155);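 further: 0% = growth of vehicle-only cultures of the same strain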; settings: S. cerevisiae rad50 strain growth inhibition; at 50.0 µM; active compounds read high
Method in brief: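 Cells are treated with compound, grown, and their growth is then scored against vehicle-only cultures of the same repair-deficient yeast strain.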

[2] = NCI Yeast Anticancer Drug Screen. Data for the mec2-1 strain (AID 157); settings: S. cerevisiae mec2-1 strain, at 50.0 µM, active compounds read high
Method in brief: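 Compounds were applied to mec2-1 yeast cells. Their growth was then compared with that of vehicle-treated cultures to give growth inhibition.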

[3] = NCI Yeast Anticancer Drug Screen. Data for the sgs1 mgt1 strain (AID 161);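 further: 0% = growth of cultures given vehicle only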; settings: S. cerevisiae sgs1 mgt1 strain, at 50.0 µM, active compounds read high
Method in brief: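 Percent growth inhibition was derived by comparing compound-exposed mutant yeast with vehicle-exposed cultures. The strain carries alterations in DNA damage repair.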

[4] = NCI Yeast Anticancer Drug Screen. Data for the cln2 rad14 strain (AID 165);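 further: 0% = growth equal to vehicle treated cultures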; settings: S. cerevisiae cln2 rad14 strain, at 50.0 µM, active compounds read high
Method in brief: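 Strain: cln2 rad14 yeast, altered in cell cycle control and DNA damage repair. Read-out: growth inhibition vs vehicle.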

[5] = NCI Yeast Anticancer Drug Screen. Data for the bub3 strain (AID 167); settings: S. cerevisiae bub3 mutant strain, at 50.0 µM, active compounds read high
Method in brief: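 Part of a panel of yeast mutants defective in DNA damage repair or cell cycle regulation. Each strain is grown with compound, and inhibition is calculated relative to solvent-treated cultures.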

[6] = NCI Yeast Anticancer Drug Screen. Data for the mlh1 rad18 strain (AID 175); settings: S. cerevisiae mlh1 rad18 strain growth inhibition; at 50.0 µM; active compounds read high
Method in brief: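 A repair-deficient yeast strain is exposed to test compound, and growth is scored relative to vehicle-treated controls.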

Measured: growth inhibition

CC/C(Cl)=N\OC(=O)Nc1ccccc1OC(F)(F)F
inactive: [1] -24.1% | [2] -15.4% | [4] -13.6% | [5] 18.6% | [6] -89.6%
active: [3] 87.2%

O=C(O)CC1CCCCCC1
inactive: [1] 21.9% | [2] 8.25% | [3] 12.8% | [4] 12.9% | [5] 32.8% | [6] 12%

CCCCCCC(=O)/C=C/c1cc(Cl)cc(Cl)c1OCOC
inactive: [1] 35% | [2] 26.1% | [3] 25.1% | [4] -4.4% | [5] 18.4% | [6] 5.6%

Clc1ccc(Nc2nc3ccccc3nc2-c2cccs2)cc1Cl
inactive: [1] -13.4% | [2] 4.55% | [3] 1.2% | [4] -7.5% | [5] -3.05% | [6] -2.1%

NNC(=O)Cc1ccc2ccccc2c1
inactive: [1] 12.3% | [2] -32.1% | [3] 4.45% | [4] -7.05% | [5] 4.6% | [6] 12%

COc1ccc(N)nn1
inactive: [1] 1.6% | [2] -6.9% | [3] -9.15% | [4] 7.5% | [5] 4.75% | [6] -10.2%

C/C(=C/C(=O)O)CC/C=C(/C)C(=O)O
inactive: [1] -0.15% | [2] -5.1% | [3] -1.25% | [4] 21.4% | [5] 22.1% | [6] 4.9%

CC1C(c2ccccc2)=NN(C)c2ccccc21 (configuration not stated)
inactive: [1] 19.6% | [2] 0.6% | [3] 3.7% | [4] -28.1% | [5] 8.45% | [6] 21.8%

Cn1c(=S)c2[nH]c(SCCCc3ccccc3)nc2n(C)c1=O
inactive: [1] -19.4% | [2] -36% | [3] -5.8% | [4] -32.3% | [5] -25.9% | [6] 12.5%

COc1cc(NS(=O)(=O)c2ccc(N)cc2)c2ncccc2c1
inactive: [1] 1.2% | [2] 22.8% | [3] 8.8% | [4] -17.1% | [5] 4.5% | [6] 2.95%

O=c1[nH]c2cc([N+](=O)[O-])ccc2nc1/C=C(\O)c1ccco1
inactive: [1] 7.7% | [2] -14.2% | [3] 7.9% | [4] -0.65% | [5] -18.7% | [6] 22.1%

N=C(N)SCc1cn2ccccc2n1
inactive: [1] -37% | [2] -30.5% | [3] -62.7% | [4] 1.35% | [5] -27.6% | [6] -50.8%

N#CCCC(=O)O
inactive: [1] 17.6% | [2] 0.45% | [3] 11.7% | [4] 3.45% | [5] 2.5% | [6] 15.8%

CC1(C)C[C@H](OC2CCCCO2)[C@H]2O[C@@]2(C)C1 (some centres not stated)
inactive: [1] 10.8% | [2] 4.3% | [3] -29.8% | [4] 1.1% | [5] 18.4% | [6] 3.95%

COC1OC(C)CC(O)C1O (configuration not stated)
inactive: [1] 5.3% | [2] -7.05% | [3] 14.7% | [4] -57.6% | [5] 2.7% | [6] -37.8%

CCOC(=O)C(NC(=S)Cc1ccccc1)C(=O)OCC
inactive: [1] 10.1% | [2] -2.85% | [3] -4.8% | [4] -5.7% | [5] 9.75% | [6] -0.35%

CCCCCCOCC(=O)O
inactive: [1] -6.75% | [2] -11.2% | [3] -7.25% | [4] -19.8% | [5] -10.4% | [6] -13.7%

CCCCCC(=O)OCC(Br)CBr (configuration not stated)
inactive: [1] -7.6% | [2] -10.6% | [3] 22.5% | [4] -23.1% | [5] 40.5% | [6] 1.1%

CC1(C)N=C(Oc2ccccc2)n2nccc2N1
inactive: [1] -12.6% | [2] -15.6% | [3] -14.6% | [4] 2.55% | [5] -18.3% | [6] -29.6%

Cc1cc(=O)c2cc(Br)cc(Br)c2[nH]1
inactive: [1] 11.8% | [2] -13.8% | [3] 8.3% | [4] 0.05% | [5] 9.85% | [6] 12%

CCCCCCCCCCCCOP(=O)(CC(=O)NCc1cc(C(C)(C)C)c(O)c(C(C)(C)C)c1)OCCCCCCCCCCCC
inactive: [1] -1.55% | [2] 3.3% | [3] 21.9% | [4] -7.3% | [5] -2.9% | [6] -9.9%

CC(O)C(C)C(N)C(=O)O (configuration not stated)
inactive: [1] 3.7% | [2] 2% | [3] -1.05% | [4] -0.85% | [5] -0.3% | [6] 18.4%

CCCC/C=C/C1C=CC(CCCCCCCC(=O)OCC)C(C(=O)OCC)C1 (configuration not stated) (tested in a mixture with another compound)
inactive: [1] 21% | [2] 8.75% | [3] 20% | [4] 17.4% | [5] 2.2% | [6] -13.4%

O=C(Nc1ccccc1SC(/C=C/NNC1=NC(c2ccccc2)C(c2ccccc2)=NN1)c1ccccc1)c1ccc(Cl)cc1Cl (configuration not stated)
inactive: [1] -35% | [2] -7.7% | [3] -22.8% | [4] 24.8% | [5] 0.15% | [6] -13.4%

Cc1ccc(N(CN2C(=O)CCC2=O)CS(=O)(=O)c2ccc(C)cc2)cc1
inactive: [1] -1.85% | [2] -8.6% | [3] -9.15% | [4] 21.4% | [5] -5.65% | [6] 0.8%

COc1ccc(/C=C2\CCN(C(C)=O)C2=O)cc1
inactive: [1] 2.35% | [2] -2.65% | [3] -7.8% | [4] 2.6% | [5] 3.25% | [6] -10.7%

O=C(O)C12C3CCC(CC3)C1(C(=O)O)C1CCC2C1 (configuration not stated)
inactive: [1] -57.6% | [2] -12.4% | [3] -12.1% | [4] -24.1% | [5] 5.05% | [6] -1.2%

CO/C=C/c1cc2c(cc1Br)OCO2
inactive: [1] 10.9% | [2] 5.15% | [3] 25.4% | [4] 0.75% | [5] 11.4% | [6] 12.3%

C[N+]1=C(/C=C/c2ccnc3c(O)cccc23)C(C)(C)c2ccccc21
inactive: [1] 10% | [2] 11.2% | [3] 2.45% | [4] -60.4% | [5] -6.4% | [6] 8.65%

CCOC(=O)C(C)(Br)C(Br)c1ccc([N+](=O)[O-])cc1 (configuration not stated)
active: [1] 96.8% | [2] 93.2% | [3] 96.9% | [5] 80.9% | [6] 97%
inactive: [4] 42.7%

[Cu+2].[Cu+2].[O-]c1ccccc1C=Nc1ccccc1[O-].[O-]c1ccccc1C=Nc1ccccc1[O-]
inactive: [1] 7.25% | [2] -0.95% | [3] -1.2% | [4] 16.9% | [5] 2.1% | [6] 1.55%

CCOC(=O)N1C2c3ccccc3C3C(C21)N3C(=O)OCC (configuration not stated)
inactive: [1] -0.3% | [2] -12.3% | [3] 0.3% | [4] 1.95% | [5] 3.9% | [6] -11.4%

CCC(CCC#N)(CCC#N)C(=O)c1ccc(C)s1
inactive: [1] 1.5% | [2] -4.3% | [3] 1.3% | [4] -19.8% | [5] 0.1% | [6] 2.45%

CC(C)CCCC(C)C1CCC2C3C=C(C(=O)O)C(C)(CCC(=O)O)C3CCC12C (configuration not stated)
inactive: [1] 45% | [2] 32% | [3] 42% | [4] 7.7% | [5] -2.15% | [6] 44.1%

O=C(Cc1ccccc1)NCc1ccc(Cl)cc1
inactive: [1] 3.75% | [2] 18.2% | [3] 34.1% | [4] -5.7% | [5] 41.1% | [6] 27.4%

Cc1ccc(C(=O)C(c2nc3n(c2O)/C(=N/C(=O)Nc2ccc(Cl)cc2)N=N3)c2nc3n(c2O)/C(=N/C(=O)Nc2ccc(Cl)cc2)N=N3)cc1
inactive: [1] -44.1% | [2] -29.2% | [3] -27.2% | [4] -39% | [5] -29.1% | [6] -25.4%

CC1(C)/C(=C/N=O)N(O)C(C)(C)N1O
inactive: [1] -26.9% | [2] -34.6% | [3] -43.8% | [4] 5.75% | [5] -35.9% | [6] -15.2%

Cc1cc(N(CCC#N)CCC#N)ccc1/C(N=Nc1ccc(Cl)cc1)=N\NC(=O)c1ccccc1
inactive: [1] 1.3% | [2] -2.65% | [3] -0.5% | [4] -10.2% | [5] -7.3% | [6] -31.1%

Cc1ccc2c(c1)[nH]c(=S)n2C=C(C#N)C#N
inactive: [1] -23.6% | [2] -42.4% | [3] -1.1% | [4] 0.75% | [5] -0.55% | [6] -5.15%

CSc1c2c([nH]c(=O)c1C#N)-c1ccccc1CC2
inactive: [1] -6.5% | [2] -1.4% | [3] 4.85% | [4] 15.1% | [5] -3.65% | [6] 3.95%

CCN(CC)CCOC(=O)CCC(C)=O
inactive: [1] 6.35% | [2] -31.5% | [3] -7.65% | [4] 0.8% | [5] -9.1% | [6] 7.45%

COc1ccc(N(C)CN(C)c2nc(N(C)C)nc(N(C)C)n2)cc1
inactive: [1] -67.8% | [2] -30.8% | [3] -43% | [4] -45.4% | [5] -60.8% | [6] -62.9%
